We go through 17 targets from the supplement of paper PMC11001985.

UniProt Q12797, sequence (Q12797 whole entry): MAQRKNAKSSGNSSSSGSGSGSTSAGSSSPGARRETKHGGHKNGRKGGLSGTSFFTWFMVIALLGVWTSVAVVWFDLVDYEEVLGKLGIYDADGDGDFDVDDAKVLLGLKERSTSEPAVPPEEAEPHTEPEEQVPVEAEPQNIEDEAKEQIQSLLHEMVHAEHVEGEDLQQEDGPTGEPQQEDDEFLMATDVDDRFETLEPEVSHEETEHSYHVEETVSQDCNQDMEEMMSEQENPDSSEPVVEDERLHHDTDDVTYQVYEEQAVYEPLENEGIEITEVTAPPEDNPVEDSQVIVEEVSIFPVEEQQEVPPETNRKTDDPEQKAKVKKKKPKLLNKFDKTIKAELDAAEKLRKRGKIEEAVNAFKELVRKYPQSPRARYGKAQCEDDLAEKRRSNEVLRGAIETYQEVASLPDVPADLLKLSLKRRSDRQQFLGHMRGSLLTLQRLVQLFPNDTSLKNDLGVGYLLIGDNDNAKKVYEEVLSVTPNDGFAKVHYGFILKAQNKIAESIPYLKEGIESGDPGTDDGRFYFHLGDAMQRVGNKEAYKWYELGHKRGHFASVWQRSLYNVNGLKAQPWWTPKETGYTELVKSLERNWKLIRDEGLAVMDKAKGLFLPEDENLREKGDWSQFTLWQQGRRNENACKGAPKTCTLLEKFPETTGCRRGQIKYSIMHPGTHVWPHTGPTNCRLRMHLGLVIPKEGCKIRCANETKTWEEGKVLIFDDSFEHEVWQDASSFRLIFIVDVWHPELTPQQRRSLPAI
UniProt Q03167, sequence (Q03167 whole entry): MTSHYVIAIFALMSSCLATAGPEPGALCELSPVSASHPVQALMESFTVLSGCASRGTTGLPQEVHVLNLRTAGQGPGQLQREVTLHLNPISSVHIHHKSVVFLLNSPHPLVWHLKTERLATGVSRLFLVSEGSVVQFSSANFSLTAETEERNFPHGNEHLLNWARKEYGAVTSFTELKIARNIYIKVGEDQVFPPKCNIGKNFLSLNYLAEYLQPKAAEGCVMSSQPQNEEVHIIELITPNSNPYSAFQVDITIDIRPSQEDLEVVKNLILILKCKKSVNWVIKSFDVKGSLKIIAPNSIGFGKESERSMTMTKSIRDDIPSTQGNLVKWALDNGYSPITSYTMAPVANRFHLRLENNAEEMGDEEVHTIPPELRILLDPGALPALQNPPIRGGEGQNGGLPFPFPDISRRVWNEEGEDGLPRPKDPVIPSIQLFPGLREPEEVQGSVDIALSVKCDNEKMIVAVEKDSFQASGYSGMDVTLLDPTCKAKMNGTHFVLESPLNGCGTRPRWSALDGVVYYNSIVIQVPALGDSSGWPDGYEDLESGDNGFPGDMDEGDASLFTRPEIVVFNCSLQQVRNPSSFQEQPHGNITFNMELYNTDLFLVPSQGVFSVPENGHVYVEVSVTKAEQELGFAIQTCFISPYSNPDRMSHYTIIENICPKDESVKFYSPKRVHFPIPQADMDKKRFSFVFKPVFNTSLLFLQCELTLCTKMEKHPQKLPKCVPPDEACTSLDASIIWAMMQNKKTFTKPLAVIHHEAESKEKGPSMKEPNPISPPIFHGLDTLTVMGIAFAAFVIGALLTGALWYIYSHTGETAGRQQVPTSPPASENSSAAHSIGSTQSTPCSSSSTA
UniProt Q9Y6N7, sequence (Q9Y6N7 whole entry): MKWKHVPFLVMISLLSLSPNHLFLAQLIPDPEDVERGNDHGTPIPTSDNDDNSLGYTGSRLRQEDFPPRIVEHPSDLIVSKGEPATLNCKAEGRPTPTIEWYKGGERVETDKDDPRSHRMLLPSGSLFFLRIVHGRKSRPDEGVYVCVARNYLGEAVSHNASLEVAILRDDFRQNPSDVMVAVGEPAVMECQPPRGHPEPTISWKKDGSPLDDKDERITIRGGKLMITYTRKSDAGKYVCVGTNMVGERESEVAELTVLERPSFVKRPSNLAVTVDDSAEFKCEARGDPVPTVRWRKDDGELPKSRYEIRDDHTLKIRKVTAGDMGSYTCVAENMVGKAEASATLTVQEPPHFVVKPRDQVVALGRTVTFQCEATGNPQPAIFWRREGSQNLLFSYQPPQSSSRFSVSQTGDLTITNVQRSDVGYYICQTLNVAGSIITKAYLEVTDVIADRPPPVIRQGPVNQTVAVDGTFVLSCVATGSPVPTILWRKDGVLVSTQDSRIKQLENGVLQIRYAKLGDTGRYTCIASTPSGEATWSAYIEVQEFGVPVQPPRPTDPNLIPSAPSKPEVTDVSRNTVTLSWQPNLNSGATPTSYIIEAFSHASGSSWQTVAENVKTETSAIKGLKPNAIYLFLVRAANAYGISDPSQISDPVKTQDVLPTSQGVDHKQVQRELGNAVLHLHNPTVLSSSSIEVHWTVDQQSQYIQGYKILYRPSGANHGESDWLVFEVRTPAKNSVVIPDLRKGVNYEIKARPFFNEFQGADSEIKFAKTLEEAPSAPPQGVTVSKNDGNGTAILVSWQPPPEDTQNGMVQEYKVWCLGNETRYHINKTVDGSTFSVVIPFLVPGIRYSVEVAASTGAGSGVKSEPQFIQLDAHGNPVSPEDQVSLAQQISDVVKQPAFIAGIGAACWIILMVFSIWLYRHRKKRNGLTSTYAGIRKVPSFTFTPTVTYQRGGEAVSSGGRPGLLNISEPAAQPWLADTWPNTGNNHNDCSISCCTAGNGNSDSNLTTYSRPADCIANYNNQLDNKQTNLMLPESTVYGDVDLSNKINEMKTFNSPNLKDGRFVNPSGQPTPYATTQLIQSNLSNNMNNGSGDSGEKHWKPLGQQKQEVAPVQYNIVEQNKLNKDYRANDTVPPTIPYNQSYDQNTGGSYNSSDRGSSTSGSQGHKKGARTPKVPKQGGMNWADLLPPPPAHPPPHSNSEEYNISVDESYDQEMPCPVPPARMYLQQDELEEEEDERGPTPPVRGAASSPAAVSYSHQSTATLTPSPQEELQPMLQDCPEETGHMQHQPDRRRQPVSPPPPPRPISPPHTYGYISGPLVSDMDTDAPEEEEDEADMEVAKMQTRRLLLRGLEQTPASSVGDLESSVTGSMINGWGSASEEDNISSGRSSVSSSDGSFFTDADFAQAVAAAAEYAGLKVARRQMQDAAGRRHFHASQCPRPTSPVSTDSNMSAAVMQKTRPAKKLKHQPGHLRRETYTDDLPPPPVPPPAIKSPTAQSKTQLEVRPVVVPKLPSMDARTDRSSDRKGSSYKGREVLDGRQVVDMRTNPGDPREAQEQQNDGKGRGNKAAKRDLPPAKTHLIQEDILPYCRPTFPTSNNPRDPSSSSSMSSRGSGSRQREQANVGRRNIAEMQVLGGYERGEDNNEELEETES
UniProt O15067, sequence (O15067 whole entry): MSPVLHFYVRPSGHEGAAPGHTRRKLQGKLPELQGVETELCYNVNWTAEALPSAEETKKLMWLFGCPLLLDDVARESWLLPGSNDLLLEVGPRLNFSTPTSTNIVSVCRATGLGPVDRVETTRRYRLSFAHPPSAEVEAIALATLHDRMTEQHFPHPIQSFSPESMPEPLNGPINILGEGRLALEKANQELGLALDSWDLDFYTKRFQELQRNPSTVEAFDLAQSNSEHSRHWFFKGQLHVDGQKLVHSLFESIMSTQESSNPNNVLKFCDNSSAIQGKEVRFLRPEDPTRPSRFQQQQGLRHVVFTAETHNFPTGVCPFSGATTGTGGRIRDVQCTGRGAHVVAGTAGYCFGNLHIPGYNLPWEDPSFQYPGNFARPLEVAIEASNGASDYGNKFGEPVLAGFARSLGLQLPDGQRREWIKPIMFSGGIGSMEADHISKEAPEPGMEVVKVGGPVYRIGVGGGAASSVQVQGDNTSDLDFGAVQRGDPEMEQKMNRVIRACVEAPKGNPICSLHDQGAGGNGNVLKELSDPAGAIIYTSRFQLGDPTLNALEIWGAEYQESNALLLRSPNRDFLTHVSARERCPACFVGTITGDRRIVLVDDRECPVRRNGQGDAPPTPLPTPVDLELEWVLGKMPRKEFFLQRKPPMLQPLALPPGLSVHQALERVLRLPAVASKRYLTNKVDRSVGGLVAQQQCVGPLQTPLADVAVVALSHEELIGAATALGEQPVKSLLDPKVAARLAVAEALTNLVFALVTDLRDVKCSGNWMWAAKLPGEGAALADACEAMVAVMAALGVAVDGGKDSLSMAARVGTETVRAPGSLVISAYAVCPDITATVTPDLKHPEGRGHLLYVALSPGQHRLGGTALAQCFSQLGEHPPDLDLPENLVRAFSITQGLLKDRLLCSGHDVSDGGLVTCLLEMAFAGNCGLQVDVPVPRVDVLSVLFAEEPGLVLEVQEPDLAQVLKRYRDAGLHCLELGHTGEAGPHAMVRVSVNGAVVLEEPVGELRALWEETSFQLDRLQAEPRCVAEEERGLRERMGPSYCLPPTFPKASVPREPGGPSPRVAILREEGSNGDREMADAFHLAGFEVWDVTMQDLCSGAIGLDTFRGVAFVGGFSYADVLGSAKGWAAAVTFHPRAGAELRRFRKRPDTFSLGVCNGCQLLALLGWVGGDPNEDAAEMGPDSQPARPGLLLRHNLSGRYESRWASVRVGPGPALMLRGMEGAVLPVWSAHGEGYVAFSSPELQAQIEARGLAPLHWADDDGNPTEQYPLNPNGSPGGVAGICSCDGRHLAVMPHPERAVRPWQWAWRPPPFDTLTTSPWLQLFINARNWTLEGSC
UniProt P50454, sequence (P50454 whole entry): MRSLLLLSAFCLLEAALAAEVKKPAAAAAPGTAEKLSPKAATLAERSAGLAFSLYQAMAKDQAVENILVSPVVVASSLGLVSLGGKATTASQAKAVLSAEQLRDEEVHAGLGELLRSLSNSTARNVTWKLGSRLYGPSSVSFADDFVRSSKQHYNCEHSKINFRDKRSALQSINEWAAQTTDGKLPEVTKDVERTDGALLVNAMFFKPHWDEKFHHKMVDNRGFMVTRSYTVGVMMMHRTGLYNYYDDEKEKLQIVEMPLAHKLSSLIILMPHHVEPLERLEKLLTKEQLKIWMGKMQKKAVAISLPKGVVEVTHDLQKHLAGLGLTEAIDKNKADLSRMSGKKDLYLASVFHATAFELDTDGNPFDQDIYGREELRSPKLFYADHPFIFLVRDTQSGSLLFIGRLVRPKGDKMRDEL

Compound in this experiment: C#CCNC(=O)CCSSCCC(=O)NCCc1ccc(C=O)c(C=O)c1
Nature of the experiment: lysine labeling ratio R10:1 (500 µM / 50 µM probe), SILAC-ABPP in living cells; higher = lower intrinsic lysine reactivity toward the probe, active = 2 or less. The conditions noted are these: HeLa; probe concentrations 500 vs 50 µM. The method, boiled down: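 An alkyne-tagged lysine probe with a disulfide linker labelled living HeLa cells in PBS at room temperature at either 50 µM or 500 µM, using SILAC light and heavy cells in forward and reverse label swaps. Lysates were mixed, clicked to biotin-azide, trypsin-digested, enriched on neutravidin, DTT-released, alkylated and measured by LC-MS/MS on a TIMS-TOF Pro. Each lysine's R is the filtered median high-probe/low-probe MS1 peptide ratio, combined as the median over forward and reverse replicates, with 20 as the upper limit.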
Take “ITGAV (lysine site: K718) (UniProt P06756)”: the “lysine labeling ratio R10:1” value is 2.95 (inactive).

In the case of “HNRNPM (lysine site: K716) (UniProt P52272)”, the “lysine labeling ratio R10:1” value is 1.35 (active).

Regarding “ATAD3B (lysine site: K505) (UniProt Q5T9A4)”, the “lysine labeling ratio R10:1” value is 0.98 (active).

As for “ROBO1 (lysine site: K316) (UniProt Q9Y6N7)”, the “lysine labeling ratio R10:1” value is 6.23 (inactive).

As for UniProt P08727 (lysine site: K140), the “lysine labeling ratio R10:1” value was 2.21 (inactive).

Turning to “TGFBR3 (lysine site: K314) (UniProt Q03167)”, the “lysine labeling ratio R10:1” value is 1.51 (active).

Regarding “PEBP1 (lysine site: K113) (UniProt P30086)”, the “lysine labeling ratio R10:1” value was 2.7 (inactive).

With “DDX5 (lysine site: K375) (UniProt P17844)”, the “lysine labeling ratio R10:1” value was 2.45 (inactive).

As to “SERPINH1 (lysine site: K334) (UniProt P50454)”, the “lysine labeling ratio R10:1” value is 2.28 (inactive).

As for UniProt P62263 (lysine site: K106), the “lysine labeling ratio R10:1” value was 5.29 (inactive).

As for UniProt P55285 (lysine site: K418), the “lysine labeling ratio R10:1” value was 1.1 (active).

Turning to UniProt P17612 (lysine site: K48), the “lysine labeling ratio R10:1” value is 1.56 (active).

Take “ASPH (lysine site: K110) (UniProt Q12797)”: the “lysine labeling ratio R10:1” value is 4.5 (inactive).

As to “CFL1 (lysine site: K78) (UniProt P23528)”, the “lysine labeling ratio R10:1” value is 1.61 (active).

“PFAS (lysine site: K639) (UniProt O15067)”: the “lysine labeling ratio R10:1” value is 1.58 (active).

As for “EEF2 (lysine site: K426) (UniProt P13639)”, the “lysine labeling ratio R10:1” value was 3.49 (inactive).

Take “ASPH (lysine site: K552) (UniProt Q12797)”: the “lysine labeling ratio R10:1” value is 4.2 (inactive).
